Screens as filed in PubChem BioAssay.
NCOA3 inh = SRC3 coactivator transcriptional activity inhibitors, primary screen, cell-based, luminescence; actives 0.17% (n = 360,000); Nuclear receptor coactivator 3 (Homo sapiens), Q9Y6Q9; inhibition, % at 3.6 µM; AID 588352, 2011; HEK293 GAL4-SRC3 luciferase reporter;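 active means inhibition above a per-campaign cutoff, the mean of all compounds plus 3 SD, cut at about 60% in these data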;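 further: 0% = DMSO-treated cells and 100% = gossypol-treated cells at 36 µM; higher means less SRC3-driven luciferase light from the GAL4 reporter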
NR2F2 inh = NR2F2 transcriptional activity inhibitors, primary screen, cell-based, luciferase reporter, HEK293T, luminescence | AID 686940, 2013 | actives 0.7% (n = 370,000) | inhibition, % at 8.6 µM | HEK293T NGFI-A luciferase reporter | COUP transcription factor 2 (Homo sapiens), P24468;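 active means inhibition above a per-plate cutoff, mean inhibition of test wells between control levels plus 3 SD, cut at about 38% in these data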;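 further: cells cotransfected with COUP-TFII expression vector driving the NGFI-A reporter; 0% = median of COUP-TF2 test wells and 100% = reporter-only cells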
Target sequence (P24468 whole entry, looked up): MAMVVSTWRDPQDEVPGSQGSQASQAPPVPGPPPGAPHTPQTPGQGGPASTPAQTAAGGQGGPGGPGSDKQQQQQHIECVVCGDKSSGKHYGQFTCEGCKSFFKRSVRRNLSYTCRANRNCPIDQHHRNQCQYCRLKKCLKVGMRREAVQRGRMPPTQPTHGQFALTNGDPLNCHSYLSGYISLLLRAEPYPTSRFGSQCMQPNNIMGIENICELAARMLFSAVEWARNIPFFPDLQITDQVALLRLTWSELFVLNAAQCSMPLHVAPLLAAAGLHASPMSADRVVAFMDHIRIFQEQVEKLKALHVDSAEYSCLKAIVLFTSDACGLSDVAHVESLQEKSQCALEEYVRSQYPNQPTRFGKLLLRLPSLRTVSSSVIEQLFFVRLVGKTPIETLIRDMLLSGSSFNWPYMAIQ
Gli-Sufu block = Gli-Sufu pathway antagonists, primary screen, luciferase luminescence, Sufu-KO-LIGHT cells, uHTS; inhibition, % at 5 µM; Sufu-KO-LIGHT fibroblasts, Gli luciferase reporter luminescence; AID 588413, 2011; actives 0.74% (n = 340,000);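 active means inhibition above about 55%, limit read from the data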;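 further: 0% = DMSO-treated cells and 100% = wells with medium but no cells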
LRH-1 inv ag = LRH-1 (NR5A2) inverse agonists, primary screen, cell-based, luminescence, HEK293T, StAR-luciferase reporter. Nuclear receptor subfamily 5 group A member 2 (Homo sapiens), O00482. LRH-1 transfected, 24 h. inhibition, % at 3.6 µM. actives 0.13% (n = 360,000). AID 602396, 2012;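 active means inhibition above the mean inhibition of all tested compounds plus 3 SD, cut at about 73% in these data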;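 further: 0% = DMSO wells and 100% = reporter-only cells lacking LRH-1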
SRC2 inh = inhibition of GAL4-SRC2 driven luciferase reporter, primary screen, SRC2 inhibitor project, cell-based, luminescence; Nuclear receptor coactivator 2 (Homo sapiens), Q15596; HEK293 GAL4-SRC2 luciferase reporter; inhibition, % at 9 µM; actives 0.17% (n = 370,000);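 active means inhibition above the mean inhibition of all tested compounds plus 3 SD, set per campaign, cut at about 52% in these data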;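 further: 0% = DMSO treated cells and 100% = cells given Gossypol at 36 µM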
SRC1 inh = SRC1 coactivator transcriptional activity inhibitors, primary screen, cell-based, luminescence | inhibition, % at 3.6 µM | Nuclear receptor coactivator 1 (Homo sapiens), Q15788 | actives 0.12% (n = 360,000) | HEK293 GAL4-SRC1 luciferase reporter | AID 588354, 2011;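 active means inhibition above the campaign mean plus 3 SD, with each screening campaign given its own cutoff, cut at about 60% in these data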;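 further: 0% = DMSO treated cells and 100% = gossypol at 36 µM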
Gal4-VP16 ctr = Gal4-VP16 luciferase reporter inhibitors, counter-screen for COUP-TFII antagonist project, cell-based, luminescence, HEK293; actives 25% (n = 2,500); shares compounds with NR2F2 inh; AID 687007, 2013; inhibition, % at 8.5 µM; in the data active means inhibition above about 13%
NR2F2 inh conf = NR2F2 transcriptional activity inhibitors, confirmation, cell-based, luciferase reporter, HEK293, triplicate | shares compounds with NR2F2 inh | inhibition, % at 8.5 µM | AID 687008, 2013 | HEK293 NGFI-A luciferase reporter, luminescence | actives 45% (n = 2,500);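 active means mean inhibition over three repeats above a set limit taken from the earlier primary screen, cut at about 38% in these data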;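 further: 100% = cells given the luciferase reporter alone without the COUP-TF2 vector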
* marks the source's active call; other numbers are inactive results. Rows were chosen to be rich in hits. Some 1.3% of all compounds tested hit in one or more screens of this group.

`CC1(C)C=Cc2ccc(O)c(C(=O)/C=C/c3ccccc3)c2O1` gave NR2F2 inh 44*, Gal4-VP16 ctr 18* and NR2F2 inh conf 17.
Screening CCN(C(=O)C1CCN(c2nc(-c3ccc(OC)cc3)no2)CC1)c1ccc(OC)cc1 returned NCOA3 inh 26, NR2F2 inh 52*, Gli-Sufu block 24, LRH-1 inv ag 39, SRC2 inh 30, SRC1 inh 6, Gal4-VP16 ctr -1 and NR2F2 inh conf 30.
`CCCCN1C(=O)/C(=C/C=C2\Oc3ccccc3N2CC)SC1=S` gave NCOA3 inh -1, NR2F2 inh -7, Gli-Sufu block 6, LRH-1 inv ag 1, SRC2 inh 4 and SRC1 inh 11.
Screening O=C(OCCN1CCN(C2CN(Cc3cn(Cc4ccccc4F)nn3)S(=O)(=O)C2)CC1)c1cc2ccccc2o1 (stereo not drawn) returned NR2F2 inh 6 and SRC2 inh -2.
For CCN(CC)S(=O)(=O)c1cccc(NC(=O)c2ccc(-n3nc(C)cc3C)cc2)c1 the results were NCOA3 inh 25, NR2F2 inh 65*, Gli-Sufu block 5, LRH-1 inv ag 16, SRC2 inh 14, SRC1 inh 13, Gal4-VP16 ctr 9 and NR2F2 inh conf 33.
Screening CCn1c(=O)n(CC)c2cc(N3CCCC3)c(NC(=O)c3ccccc3OC)cc21 returned NCOA3 inh 8, NR2F2 inh 32, Gli-Sufu block 20, LRH-1 inv ag 31, SRC2 inh 20 and SRC1 inh 25.
`O=S1(=O)CC(N2CCCC2)CN1` (stereo not drawn) gave NR2F2 inh -2 and SRC2 inh 18.
For CCN(CC)c1ccc(/C=N/n2nnnc2N)c(O)c1 the results were NCOA3 inh -26, NR2F2 inh 10, Gli-Sufu block -28, LRH-1 inv ag -10, SRC2 inh -18 and SRC1 inh -2.
For N=c1n(CCN2CCOCC2)c2ccccc2n1CC(O)COc1ccccc1 (stereo not drawn) the results were NCOA3 inh 9, NR2F2 inh -26, Gli-Sufu block 32, LRH-1 inv ag 11, SRC2 inh -13 and SRC1 inh 13.
For O=C(Nc1ccc(F)c(C(F)(F)F)c1)Nc1nnc(-c2ccncc2)s1 the results were NR2F2 inh -15.
Screening CCOC(=O)N1CCC(NC(=O)C2CCCN(Cc3nc(-c4ccc(CC)cc4)oc3C)C2)CC1 (stereo not drawn) returned NCOA3 inh 38, NR2F2 inh 54*, Gli-Sufu block 31, LRH-1 inv ag 31, SRC2 inh 19, SRC1 inh 4, Gal4-VP16 ctr 0 and NR2F2 inh conf 45*.
For CC(=NNC(=O)CSc1nnc(-c2ccc(C(C)(C)C)cc2)n1-c1ccccc1)c1cccc2ccccc12 the results were NR2F2 inh 18 and SRC2 inh 27.
Screening COC(=O)c1cc2c(c3c4cc(F)ccc4n(S(=O)(=O)c4ccccc4)c13)C(=O)N(Cc1ccccc1)C2 returned NR2F2 inh 8 and SRC2 inh -3.
Screening O=C(CCCN1C(=O)/C(=C/c2ccccc2Cl)SC1=S)Nc1ccccn1 returned NCOA3 inh 15, NR2F2 inh 40*, Gli-Sufu block 9, LRH-1 inv ag 30, SRC2 inh 69*, SRC1 inh 20, Gal4-VP16 ctr 6 and NR2F2 inh conf 25.
For O=C(N/N=C/c1ccc[nH]1)c1ccc(COc2cccc3cccnc23)cc1 the results were NCOA3 inh 69*, NR2F2 inh 73*, Gli-Sufu block 39, LRH-1 inv ag 79*, SRC2 inh 34, SRC1 inh 36, Gal4-VP16 ctr 39* and NR2F2 inh conf 89*.
For CC(Nc1ncnc2sccc12)c1ccccc1 (stereo not drawn) the results were NCOA3 inh 16, NR2F2 inh 60*, Gli-Sufu block 71*, LRH-1 inv ag 47, SRC2 inh 22, SRC1 inh 24, Gal4-VP16 ctr 3 and NR2F2 inh conf 61*.
`COc1ccc(OC)c(C(=O)NC(CC(N)=O)c2ccc(NCCN3CCCC3)c([N+](=O)[O-])c2)c1` (stereo not drawn) gave NCOA3 inh 3, NR2F2 inh -2, Gli-Sufu block 4, LRH-1 inv ag -40, SRC2 inh -11 and SRC1 inh 6.
For CC(=O)N1CCc2cc(S(=O)(=O)NCCC(=O)NCc3ccc(Cl)cc3)ccc21 the results were NR2F2 inh 20 and SRC2 inh 11.
Screening COc1cccc(C(=O)n2ccc3ccc(-c4ccc5ccn(Cc6ccc(C#N)cc6)c5c4)cc32)c1 returned NR2F2 inh -20 and SRC2 inh -3.
Cc1[nH]c(C)c(S(=O)(=O)Nc2cccc(Cl)c2C)c1C(=O)N1CCCC1 was read as NCOA3 inh 5, NR2F2 inh 4, Gli-Sufu block -2, LRH-1 inv ag 2, SRC2 inh 6 and SRC1 inh -4.
For O=C(C1CCCN1S(=O)(=O)c1ccc(Br)s1)N1CCN(c2ccccc2)CC1 (stereo not drawn) the results were NR2F2 inh 2 and SRC2 inh 8.
COc1ccc(-c2csc(NC(=O)C3CCN(c4ncnc5sc(C)c(C)c45)CC3)n2)cc1OC was read as NCOA3 inh 60, NR2F2 inh 56*, Gli-Sufu block 72*, LRH-1 inv ag 18, SRC2 inh 23, SRC1 inh 79*, Gal4-VP16 ctr 12 and NR2F2 inh conf 87*.
Cc1cc(SCC(=O)c2ccccc2)n2nc(C)nc2n1 was read as NCOA3 inh -7, NR2F2 inh 45*, Gli-Sufu block -2, LRH-1 inv ag 21, SRC2 inh 3, SRC1 inh -2, Gal4-VP16 ctr 13* and NR2F2 inh conf 32.
`CN(Cc1ccccc1)C(=O)c1ccc(NC(=O)Cc2ccc(NC(=O)C3CCCN(C(=O)C4CCC4)C3)cc2)cc1` (stereo not drawn) gave NCOA3 inh 12, NR2F2 inh 10, Gli-Sufu block -1, LRH-1 inv ag -1, SRC2 inh -1 and SRC1 inh 2.
Screening N=c1c2c(-c3ccccc3)c(-c3ccccc3)n(Cc3ccco3)c2ncn1CCCN1CCOCC1 returned NCOA3 inh 16, NR2F2 inh 0, Gli-Sufu block 10, LRH-1 inv ag -4, SRC2 inh -15 and SRC1 inh 10.
